For experiment [1], the target named is T1, Aspartate--tRNA(Asp/Asn) ligase (Mycobacterium tuberculosis (strain ATCC 25618 / H37Rv)) (UniProt P9WFW3). Further: in the data most compounds retested in dose-response had high values.
T1 sequence (whole entry): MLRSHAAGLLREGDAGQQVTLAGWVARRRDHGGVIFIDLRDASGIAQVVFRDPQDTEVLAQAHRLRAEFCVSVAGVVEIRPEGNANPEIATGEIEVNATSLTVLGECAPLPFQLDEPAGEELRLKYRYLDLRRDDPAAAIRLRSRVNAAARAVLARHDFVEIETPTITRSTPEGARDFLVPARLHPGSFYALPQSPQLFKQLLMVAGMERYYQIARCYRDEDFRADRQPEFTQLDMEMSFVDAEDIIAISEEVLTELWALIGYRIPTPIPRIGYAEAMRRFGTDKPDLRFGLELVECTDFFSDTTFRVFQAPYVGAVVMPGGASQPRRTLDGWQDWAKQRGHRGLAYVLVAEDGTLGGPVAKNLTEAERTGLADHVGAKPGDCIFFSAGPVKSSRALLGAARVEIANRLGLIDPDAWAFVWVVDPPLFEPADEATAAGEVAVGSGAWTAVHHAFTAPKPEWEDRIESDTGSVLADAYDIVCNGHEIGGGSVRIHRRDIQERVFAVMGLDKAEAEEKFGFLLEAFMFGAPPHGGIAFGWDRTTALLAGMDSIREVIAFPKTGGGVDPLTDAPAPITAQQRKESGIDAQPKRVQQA
Kind of experiment: Assay for Asp RNA synthetase-1 from Mycobacterium tuberculosis. In kind it is functional. The arrangement: scale not given: direction of the effect not stated beside the values. Particulars: 30 µM.

For experiment [2], the target named is Shiga toxin 2 (Escherichia coli O157:H7) (UniProt P09385+P09386). Kind of experiment: E. coli 0.157:H7 Shiga Toxin SOP - stx2 screening assay. In kind it is functional. Set-up: scale not given: direction of the effect not stated beside the values. Particulars: 30 µM.

Take `CCOc1ccc(CN2CCN(C(=O)c3ccc(C)n3C)CC2)cc1`: the Percent Effect in experiment [1] was 2.42%; in experiment [2] it was 8.86%.
As to `Cc1cnc2n(c1=O)CC(C(=O)Nc1cccc3cccnc13)CS2` (stereo not given), the figures for the Percent Effect in experiment [1] and in experiment [2] were 16.3% and 23.5%, respectively.
For `O=C(c1cnco1)N1CCCC(Cc2nccs2)C1` (stereo not given), in that order: 1.57% and -2.47%.
Regarding `CC(c1nc(C2CC2)no1)N1CCN(Cc2ccsc2)CC1` (stereo not given), the Percent Effect in experiment [1] was -4.63%; in experiment [2] it was -11.4%.
Turning to `O=C(c1ccc(-n2cccn2)nc1)N1CCCN(c2cccnn2)CC1`, the Percent Effect was -4.61% in experiment [1] and 3.17% in experiment [2].
For `COc1ccc(C(C)NC(=O)Cn2ccc(=O)n(C)c2=O)cc1OC` (stereo not given), in that order: 2.15% and -8.59%.
For `Cc1noc(C(C)N2CCN(CC(=O)N3CCOCC3)CC2)n1` (stereo not given), in that order: -8.27% and -0.00886%.
The corresponding values for `CCc1[nH]ncc1C(=O)N1CCCN(Cc2cnn(C)c2)CC1` are -0.259% and 17.2%.
Turning to `Cc1nc(C)n(CC2CCCN(c3ncnc4sccc34)C2)n1` (stereo not given), the Percent Effect in experiment [1] stood at 1.08%; in experiment [2], 21.2%.
As for `Cc1cc(=O)[nH]c(NCCNC(=O)C(c2ccc(F)cc2)N(C)C)n1` (stereo not given), the figures for the Percent Effect in experiment [1] and in experiment [2] were -2.14% and -65.1%, respectively.
On to `Cc1cnn(CC2CCCN2CC(=O)Nc2cc(C)nn2C)c1` (stereo not given), for which the Percent Effect in experiment [1] is 0.972%; in experiment [2] it was -20.9%.
As for `Cc1nn(C)c2cn(C(C)C(=O)NCc3cccnc3)nc12` (stereo not given), the Percent Effect in experiment [1] was -1.71%; in experiment [2], -24.9%.
Consider `Cc1cn[nH]c1C1CCCCN1C(=O)CCN1CCCCCC1` (stereo not given), for which the Percent Effect was 8.57% in experiment [1] and 28.2% in experiment [2].
With `CC(NCc1ccc(Cl)o1)c1nnc2n1CCCC2` (stereo not given), the Percent Effect in experiment [1] is -3.67%; in experiment [2], -31%.
For `CC(C)c1nc(C2CCCN(C(=O)c3ccc4nccn4c3)C2)no1` (stereo not given), in that order: 4.61% and 29.2%.
Turning to `COC[C@@H]1CC[C@H]2[C@H](CCN2S(=O)(=O)c2ccc(OC)cc2)O1`, the Percent Effect was -2.58% in experiment [1] and 1.36% in experiment [2].
Turning to `Cc1cc(C)c(CNC(=O)NCC(O)c2cccc(F)c2)c(=O)[nH]1` (stereo not given), the Percent Effect in experiment [1] turned out to be 2.36%; in experiment [2], 28.2%.
For `Cn1cc(C(=O)NC[C@@H]2OC[C@H]3CN(Cc4ccco4)CC[C@H]32)cn1`, the values for the Percent Effect in experiment [1] and in experiment [2] were -0.729% and -33.5%, respectively.
In the case of `CCS(=O)(=O)N1CCC2(CC1)CN(Cc1ccccn1)C(=O)CO2`, the Percent Effect in experiment [1] was 0.198%; in experiment [2], -10.6%.
The corresponding values for `CCN1C[C@H]2CCN(C(C)=O)CC[C@H]2S1(=O)=O` are -0.319% and -50.9%.
For `Cc1ccc(C2CCCN2Cc2nc3c(cnn3C)c(=O)[nH]2)cc1C` (stereo not given), in that order: -1.66% and -9.34%.
For `Cn1cc(CN2CC[C@@H]3[C@@H](CCC(=O)N3CCC3=CCCCC3)C2)cn1`, in that order: 0.0912% and -13%.
As to `O=C(Cn1ccc2ccccc21)NCc1ccc(C(=O)O)cc1`, the Percent Effect in experiment [1] was found to be 5.27%; in experiment [2], 6.55%.
Consider `CN1CC(=O)N(c2ccccc2)CC12CCN(Cc1nccs1)C2` (stereo not given), for which the values for the Percent Effect in experiment [1] and in experiment [2] were 4.78% and -21.2%, respectively.
The corresponding values for `CC(C)c1nn(C)c(Cl)c1CNC1CCOc2ccccc21` (stereo not given) are 1.57% and 27.5%.
Regarding `O=C(NCC1CC1)[C@H]1C[C@H]2OCC[C@H]2N(Cc2ccoc2)C1`, the Percent Effect was 2.61% in experiment [1] and -11.8% in experiment [2].
On to `COC(=O)c1ccc(N2CCN(C(=O)c3cnn(C)c3)C(C)C2)cc1` (stereo not given), for which the figures for the Percent Effect in experiment [1] and in experiment [2] were 0.343% and -15.2%, respectively.
For `Cc1nn(C)c(Cl)c1C1CCCN1CC(=O)NCc1ccccn1` (stereo not given), in that order: -2.78% and -10.8%.
The corresponding values for `CCNc1cc2c(nn1)CCN(C(=O)c1ccnc(N(C)C)c1)C2` are 0.611% and 3.23%.
The corresponding values for `CC(C)c1nnc2n1CCN(C(=O)c1ccc(OCC(N)=O)cc1)C2` are -5.82% and -6.36%.
As for `CN(Cc1cn2ccccc2c1C#N)C1CCCN(c2cccnn2)C1` (stereo not given), the Percent Effect is 0.694% in experiment [1] and -75.3% in experiment [2].
`O=C(NCCOc1ccc(F)c(F)c1)NCc1cccc(CO)c1`: the Percent Effect in experiment [1] is 0.257%; in experiment [2], -6.88%.
The corresponding values for `N#Cc1cccc(CN2CC[C@@H]3[C@@H]2CC(=O)N3Cc2cccnc2)c1` are 4.04% and -0.447%.
For `COc1cccc(CN(C)Cc2ccc(C#N)cc2)c1OC`, in that order: -1.31% and 9.74%.
Regarding `CCn1ccnc1CNCC1CCCN1c1cccnn1` (stereo not given), the Percent Effect is -8.36% in experiment [1] and 6.68% in experiment [2].
For the compound `Cc1cc(C)n(CC2CCCN2C(=O)c2cnn(C)c2C2CC2)n1` (stereo not given), the Percent Effect in experiment [1] is 1.84%; in experiment [2] it was 1.91%.
For `CC1N(CC2CC2)C(=O)COC12CCN(Cc1nccs1)CC2` (stereo not given), the values for the Percent Effect in experiment [1] and in experiment [2] were -0.821% and -13.9%, respectively.
For the compound `O=C(NCC1CC1)[C@H]1CC[C@@H]2[C@@H](CCN2Cc2ccoc2)O1`, the results for the Percent Effect in experiment [1] and in experiment [2] were -5.12% and 0.319%, respectively.
The corresponding values for `CC(C)(C)c1n[nH]c(C2CN(C(=O)c3cc(C4CC4)on3)CCO2)n1` (stereo not given) are -2.16% and -1.24%.
For `Cc1cc(C(=O)N2CCN(C(=O)Cc3ccccn3)CC2)c(C)s1`, in that order: 2.55% and 7.06%.
The corresponding values for `Cn1ccnc1CN1CCN(Cc2noc(-c3ccccc3)n2)CC1` are -2.31% and -6.06%.
As to `COCCN1CCC(NCc2cccnc2)C1` (stereo not given), the Percent Effect in experiment [1] is 4.4%; in experiment [2] it was 15.8%.
`N#Cc1ccc(OCCCN2CCc3cncnc3C2)cc1`: the Percent Effect in experiment [1] was -3.6%; in experiment [2], -20.7%.
The corresponding values for `Cc1cc(CN2CCN(C(=O)NCc3nc(C)cs3)CC2)on1` are 2.33% and 27.5%.
`CC(=O)N1N=C(c2ccccc2)OC1C(=O)NCCc1cccc(Cl)c1` (stereo not given): the Percent Effect was -3.19% in experiment [1] and 19.6% in experiment [2].

The values above are taken from ChEMBL document CHEMBL3988442, “University of Dundee, Small-Polar-MMV Screening Library” (2021).
